# From PubChem BioAssay (Tox21)
# Inconclusive results are not listed. Entries that show only a call come without a potency. The source made the active and inactive calls. Unless noted, calls come from the whole dose curve.
# Key:
# [1] = Nuclear factor erythroid 2-related factor 2/antioxidant responsive element (Nrf2/ARE) small molecule agonists: qHTS cell viability counter screen in human keratinocytes (AID 1919968; active = well fitted curve in the direction sought with a large enough effect in the repeat runs; an effect the other way counts as inactive or inconclusive; note: nearly all actives have a fitted effect of over 55% in size)
# Outline: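 Cytotoxicity was multiplexed with the Nrf2/ARE luciferase assay in the same wells. Stably transfected HaCaT keratinocytes were treated with test compounds for 23 h at 37 C. Cell viability was then measured by CellTiter-Fluor fluorescence.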
# [2] = Nuclear factor erythroid 2-related factor 2/antioxidant responsive element (Nrf2/ARE) small molecule agonists: luciferase reporter gene qHTS assay in human keratinocytes (AID 1919969); note: nearly all actives have a fitted effect of over 35% in size
# [3] = biological target: Gonadotropin-releasing hormone receptor (Homo sapiens) (UniProt P30968); test: Human gonadotropin-releasing hormone receptor (GnRHR) small molecule agonists, calcium flux assay in GnRHR-HEK293 cells (AID 1920063); note: nearly all actives have a fitted effect of over 35% in size
# Outline: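 Agonist activity was measured as intracellular calcium flux in HEK293 cells engineered to stably express human GnRHR. After dye loading for 1 hour at 37 C, compounds in DMSO were added and fluorescence was followed for 3 minutes.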
# [4] = biological target: KiSS-1 receptor (Homo sapiens) (UniProt Q969F8); test: Human kisspeptin (KISS1R) small molecule agonists, calcium flux assay in KISS1R-HEK293 cells (AID 1920064; active = well fitted curve in the direction sought with a large enough effect in the repeat runs; an effect the other way counts as inactive or inconclusive)
# Outline: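 Agonist activity is monitored as intracellular calcium rise in engineered HEK293 cells carrying human KISS1R. Cells are dye-loaded for 1 h at 37 C before compound addition, and fluorescence is recorded for 3 min.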
# [5] = G protein-coupled receptor (GPCR) small molecule agonists, calcium flux assay: HEK293 wild type cell line counter screen (AID 1920065)
# Outline: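 Seed cells, incubate 18 h (37 C, 5% CO2); add calcium dye, 1 h at 37 C; pin-transfer compounds, ATP control or DMSO; read fluorescence 480/540 nm each second for 3 min.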
# [6] = p53 small molecule agonists, cell-based qHTS assay with human liver microsomes (AID 1963577)
# Outline: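 Cells carrying a p53-responsive bla reporter were rested 5 h (37 C, 5% CO2) before compound transfer. Human liver microsomes plus NADPH, 0.5 mg/mL final apiece, supplied metabolism during the 16 h 37 C exposure.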
# [7] = p53 small molecule agonists, cell-based qHTS assay with rat liver microsomes (AID 1963578)
# Outline: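 Fluorescence from a beta-lactamase reporter under a p53 response element was measured after cells had been incubated 16 h at 37 C with test compound and rat liver microsomes plus NADPH (0.5 mg/mL final each).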
# [8] = p53 small molecule agonists, cell-based qHTS assay with human liver microsomes: qHTS cell viability counter screen (AID 1963579); note: nearly all actives have a fitted effect of over 45% in size
# Outline: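 Seed p53RE-bla cells at 4,000 per well; incubate 5 h at 37 C; add compound, human liver microsomes and NADPH; incubate 16 h at 37 C; add CellTiter-Glo; after 30 min at room temperature, read luminescence.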
# [9] = p53 small molecule agonists, cell-based qHTS assay with rat liver microsomes: qHTS cell viability counter screen (AID 1963580); note: nearly all actives have a fitted effect of over 45% in size
# Outline: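 Rat liver microsome (0.5 mg/mL final) and NADPH (0.5 mg/mL final) co-incubation with compounds for 16 h at 37 C on HCT-116 p53RE-bla cells; cytotoxicity taken from intracellular ATP luminescence.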
# [10] = p53 small molecule agonists, cell-based qHTS assay: qHTS cell viability counter screen (AID 1963581); note: nearly all actives have a fitted effect of over 45% in size
# Outline: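 Viability was counter-screened in parallel with the p53 agonist reporter by measuring intracellular ATP luminescence in the same HCT-116 p53RE-bla wells after 16 h compound treatment at 37 C.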
# [11] = p53 small molecule agonists, cell-based qHTS assay (AID 1963582; active = well fitted activation curve with a large enough effect in the signal ratio in the repeat runs, not every such curve was filed as active; the % refers to the signal ratio)
# Outline: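 Cells carrying a p53-responsive bla reporter are treated with test compounds for 16 h at 37 C; beta-lactamase activity is then detected with LiveBLAzer B/G FRET substrate after 2 h at room temperature.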
# [12] = biological target: 5-hydroxytryptamine receptor 2A (Homo sapiens) (UniProt P28223); test: 5-hydroxytryptamine receptor 2A (HTR2A) small molecule antagonists, cell-based qHTS assay (AID 1963586); note: nearly all actives have a fitted effect of over 45% in size; note: potency is the fitted concentration of half-maximal effect
# Outline: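 CHO cells stably expressing human HTR2A were plated for 18 h at 37 C, then loaded with calcium dye for 1 h. Compounds were preincubated 5 min at room temperature before DOI (4 nM solution) was added. Kinetic fluorescence was read for 3 min.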
# [13] = biological target: 5-hydroxytryptamine receptor 2A (Homo sapiens) (UniProt P28223); test: 5-hydroxytryptamine receptor 2A (HTR2A) small molecule agonists, cell-based qHTS assay (AID 1963587); note: nearly all actives have a fitted effect of over 30% in size
# Outline: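 Kinetic calcium-flux fluorescence (2 min, 1 sec intervals) after compound addition in agonist mode. HTR2A-CHO cells were cultured 18 h, then dye-loaded 1 h at 37 C.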
# [14] = biological target: Muscarinic acetylcholine receptor M1 (Homo sapiens) (UniProt P11229); test: Cholinergic receptor muscarinic 1 (CHRM1) small molecule antagonists, cell-based qHTS assay (AID 1963588); note: nearly all actives have a fitted effect of over 40% in size; note: potency is the fitted concentration of half-maximal effect
# Outline: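 Compounds were tested at 15 concentrations in three independent runs. Dye-loaded CHRM1-CHO cells were exposed 5 min at room temperature before stimulation by acetylcholine added at 50nM. Intracellular calcium was read kinetically on FDSS for 3 min.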
# [15] = biological target: Muscarinic acetylcholine receptor M1 (Homo sapiens) (UniProt P11229); test: Cholinergic receptor muscarinic 1 (CHRM1) small molecule agonists, cell-based qHTS assay (AID 1963589); note: nearly all actives have a fitted effect of over 35% in size
# Outline: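 Cells were plated and incubated 18 h at 37 C/5% CO2, loaded with calcium dye for 1 h at 37 C, then treated with compounds in DMSO. Fluorescence was recorded kinetically at 1 sec intervals.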
# [16] = cAMP Responsive Elements (CRE) small molecule agonists, cell-based qHTS assay (AID 1963590)
# Outline: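 Cells carrying a CRE-driven beta-lactamase reporter (HEK 293T) are seeded, incubated overnight (18 h), and treated with test compounds for 3 h at 37 C; reporter activity is then detected with a FRET substrate after 2 h at room temperature.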
# [17] = cAMP Responsive Elements (CRE) small molecule antagonists, cell-based qHTS assay (AID 1963591; active = well fitted inhibition curve with a large enough effect in the signal ratio in the repeat runs, not every such curve was filed as active; the % refers to the signal ratio)
# Outline: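 Cells (CRE-bla HEK 293T, DMEM with 10% dialyzed FBS and 25 mM HEPES) are seeded and incubated 18 h. Compounds are added with NKH477 agonist at 0.25 uM final for 3 h, then FRET substrate for 2 h.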
# [18] = biological target: Beta-2 adrenergic receptor (Homo sapiens) (UniProt P07550); test: Adrenergic beta2 receptor (ADRB2) small molecule antagonists, cell-based qHTS assay (AID 1963592); note: series mostly up to about 92 µM; nearly all actives have a fitted effect of over 50% in size
# Outline: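 Assay format: CHO-ADRB2 cells, 18-20hr seeding at 37C/5% CO2, then compound plus 1nM isoproterenol agonist mix for 0.5hr RT. Homogeneous time-resolved fluorescence cAMP detection after 1hr, expressed as 665/615 nm ratio.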
# [19] = biological target: D(2) dopamine receptor (Homo sapiens) (UniProt P14416); test: Dopamine D2 receptor (DRD2) small molecule agonists, cell-based qHTS assay (AID 1963594); note: nearly all actives have a fitted effect of over 35% in size
# Outline: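 cAMP accumulation in DRD2-HEK293 cells measured by HTRF after 1 h detection; compounds added 10 min before NKH477 (200nM […]) forskolin-analogue stimulation, 30 min at room temperature, with Ro20-1724 present at 0.1 mM final.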
# [20] = biological target: D(2) dopamine receptor (Homo sapiens) (UniProt P14416); test: Dopamine D2 receptor (DRD2) small molecule antagonists, cell-based qHTS assay (AID 1963595; active = well fitted inhibition curve with a large enough effect in the signal ratio in the repeat runs, with a control signal flat; the % refers to the signal ratio; note: potency is the fitted concentration of half-maximal effect)
# Outline: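 Readout: HTRF cAMP, cAMP-d2 competing with cellular cAMP for anti-cAMP cryptate, read after 1 h. Cells: DRD2-HEK293. Conditions: 0.1 mM Ro20-1724, 12 nM quinpirole, 200 nM NKH477, 30 min RT.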
# Sequence of D(2) dopamine receptor (Homo sapiens) (P14416 whole entry, looked up): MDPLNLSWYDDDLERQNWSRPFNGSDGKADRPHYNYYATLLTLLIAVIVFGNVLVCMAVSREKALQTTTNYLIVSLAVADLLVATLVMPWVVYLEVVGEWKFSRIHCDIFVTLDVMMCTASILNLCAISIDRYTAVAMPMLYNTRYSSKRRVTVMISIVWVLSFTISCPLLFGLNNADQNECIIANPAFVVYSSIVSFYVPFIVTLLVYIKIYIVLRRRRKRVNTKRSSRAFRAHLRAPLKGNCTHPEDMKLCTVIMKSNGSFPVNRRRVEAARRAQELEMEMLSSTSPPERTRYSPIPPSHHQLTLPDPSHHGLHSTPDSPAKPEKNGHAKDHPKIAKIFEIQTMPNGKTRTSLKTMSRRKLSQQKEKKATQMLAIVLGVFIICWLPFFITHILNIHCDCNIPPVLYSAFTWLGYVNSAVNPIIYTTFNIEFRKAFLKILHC
# Sequence of Gonadotropin-releasing hormone receptor (Homo sapiens) (P30968 whole entry, looked up): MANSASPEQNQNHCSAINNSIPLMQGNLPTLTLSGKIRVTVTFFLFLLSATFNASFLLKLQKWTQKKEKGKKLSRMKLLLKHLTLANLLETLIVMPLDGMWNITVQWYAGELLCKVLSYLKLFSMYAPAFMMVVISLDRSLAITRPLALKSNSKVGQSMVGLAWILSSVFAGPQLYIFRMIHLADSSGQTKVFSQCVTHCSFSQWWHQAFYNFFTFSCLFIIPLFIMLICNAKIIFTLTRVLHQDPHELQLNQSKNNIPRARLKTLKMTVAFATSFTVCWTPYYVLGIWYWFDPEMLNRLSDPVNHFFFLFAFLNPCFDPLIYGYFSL
# Sequence of 5-hydroxytryptamine receptor 2A (Homo sapiens) (P28223 whole entry, looked up): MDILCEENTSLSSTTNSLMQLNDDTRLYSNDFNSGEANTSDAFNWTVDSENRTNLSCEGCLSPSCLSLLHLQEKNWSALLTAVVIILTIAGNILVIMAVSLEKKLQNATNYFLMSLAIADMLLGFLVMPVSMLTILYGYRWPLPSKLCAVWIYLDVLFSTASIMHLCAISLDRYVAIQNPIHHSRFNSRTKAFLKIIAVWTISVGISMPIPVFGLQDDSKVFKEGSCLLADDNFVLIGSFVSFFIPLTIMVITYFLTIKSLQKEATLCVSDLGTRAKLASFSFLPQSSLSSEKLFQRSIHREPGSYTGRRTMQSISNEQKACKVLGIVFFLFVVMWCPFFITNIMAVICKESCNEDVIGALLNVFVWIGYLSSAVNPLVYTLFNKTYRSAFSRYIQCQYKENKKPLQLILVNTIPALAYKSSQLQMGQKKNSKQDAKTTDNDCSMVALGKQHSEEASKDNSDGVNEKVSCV
# Sequence of Muscarinic acetylcholine receptor M1 (Homo sapiens) (P11229 whole entry, looked up): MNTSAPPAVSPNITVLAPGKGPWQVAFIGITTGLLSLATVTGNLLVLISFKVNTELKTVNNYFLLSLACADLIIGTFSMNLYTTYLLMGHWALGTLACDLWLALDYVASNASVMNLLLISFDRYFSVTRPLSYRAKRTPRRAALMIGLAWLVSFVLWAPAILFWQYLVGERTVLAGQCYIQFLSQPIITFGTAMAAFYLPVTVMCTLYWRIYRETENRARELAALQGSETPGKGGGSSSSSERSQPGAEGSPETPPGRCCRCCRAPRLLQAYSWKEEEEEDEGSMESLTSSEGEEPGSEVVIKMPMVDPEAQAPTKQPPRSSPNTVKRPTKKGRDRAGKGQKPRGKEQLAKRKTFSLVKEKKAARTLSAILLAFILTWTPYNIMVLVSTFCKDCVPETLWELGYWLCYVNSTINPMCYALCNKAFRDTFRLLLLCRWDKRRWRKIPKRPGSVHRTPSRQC
# Sequence of Beta-2 adrenergic receptor (Homo sapiens) (P07550 whole entry, looked up): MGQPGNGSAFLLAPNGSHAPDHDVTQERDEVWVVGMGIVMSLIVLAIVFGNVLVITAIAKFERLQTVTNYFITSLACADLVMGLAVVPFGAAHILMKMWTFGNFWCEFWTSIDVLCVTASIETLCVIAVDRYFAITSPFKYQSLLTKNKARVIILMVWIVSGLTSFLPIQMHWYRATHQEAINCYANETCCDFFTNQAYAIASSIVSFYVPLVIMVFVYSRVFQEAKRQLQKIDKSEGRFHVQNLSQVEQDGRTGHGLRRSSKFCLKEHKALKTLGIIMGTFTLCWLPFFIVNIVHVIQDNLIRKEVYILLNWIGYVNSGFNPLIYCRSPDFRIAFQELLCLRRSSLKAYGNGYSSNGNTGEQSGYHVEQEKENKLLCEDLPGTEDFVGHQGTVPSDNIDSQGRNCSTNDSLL
# Sequence of KiSS-1 receptor (Homo sapiens) (Q969F8 whole entry, looked up): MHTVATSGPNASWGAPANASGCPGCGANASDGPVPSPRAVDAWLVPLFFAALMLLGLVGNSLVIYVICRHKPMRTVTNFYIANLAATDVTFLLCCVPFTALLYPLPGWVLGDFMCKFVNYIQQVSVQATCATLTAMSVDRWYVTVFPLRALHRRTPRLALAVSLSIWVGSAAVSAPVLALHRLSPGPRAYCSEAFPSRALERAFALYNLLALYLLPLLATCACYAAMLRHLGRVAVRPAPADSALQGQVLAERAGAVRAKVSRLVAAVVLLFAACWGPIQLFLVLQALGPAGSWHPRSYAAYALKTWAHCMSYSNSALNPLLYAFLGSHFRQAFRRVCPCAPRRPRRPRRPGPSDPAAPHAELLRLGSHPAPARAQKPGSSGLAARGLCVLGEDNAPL
SMILES,Potency [1],Potency [2],Potency [3],Potency [4],Potency [5],Potency [6],Potency [7],Potency [8],Potency [9],Potency [10],Potency [11],Potency [12],Potency [13],Potency [14],Potency [15],Potency [16],Potency [17],Potency [18],Potency [19],Potency [20]
Cc1ncc(CO)c(CN)c1O,inactive,inactive,inactive,inactive,inactive,inactive,inactive,inactive,inactive,inactive,inactive,inactive,inactive,inactive,inactive,inactive,inactive,inactive,inactive,–
CCNc1nc(N)nc(Cl)n1,inactive,inactive,inactive,inactive,inactive,inactive,inactive,inactive,inactive,inactive,inactive,inactive,inactive,inactive,inactive,inactive,inactive,inactive,inactive,inactive
Cc1ccc(S(N)(=O)=O)cc1,inactive,inactive,inactive,inactive,inactive,inactive,inactive,inactive,inactive,inactive,inactive,inactive,inactive,inactive,inactive,inactive,inactive,inactive,inactive,inactive
C=CCOc1cc(Cl)ccc1C(=O)NCCN(CC)CC,inactive,inactive,inactive,inactive,inactive,inactive,inactive,inactive,inactive,inactive,inactive,inactive,inactive,4600 nM (active),inactive,inactive,inactive,inactive,inactive,–
CC(C)CC(=O)OCc1ccccc1,inactive,inactive,inactive,inactive,inactive,inactive,inactive,inactive,inactive,inactive,inactive,inactive,inactive,inactive,inactive,inactive,inactive,inactive,inactive,inactive
Nc1ccccc1S(=O)(=O)O,inactive,inactive,inactive,inactive,inactive,inactive,inactive,inactive,inactive,inactive,inactive,inactive,inactive,inactive,inactive,inactive,inactive,inactive,inactive,inactive
CCCCCCCCN(C)C,inactive,inactive,inactive,inactive,inactive,inactive,inactive,inactive,inactive,inactive,inactive,inactive,inactive,inactive,inactive,inactive,inactive,inactive,inactive,inactive
CCn1cc(C(=O)O)c(=O)c2cnc(N3CCNCC3)nc21,inactive,inactive,inactive,inactive,inactive,inactive,inactive,inactive,inactive,inactive,inactive,inactive,inactive,inactive,inactive,inactive,inactive,inactive,inactive,inactive
CCOC=C(C(=O)OCC)C(=O)OCC,inactive,inactive,inactive,inactive,inactive,inactive,inactive,inactive,inactive,inactive,inactive,inactive,inactive,inactive,inactive,inactive,inactive,inactive,inactive,inactive
Cc1ccccc1N=O,inactive,inactive,inactive,inactive,inactive,inactive,inactive,inactive,inactive,inactive,inactive,inactive,inactive,inactive,inactive,inactive,inactive,inactive,inactive,inactive
O=C(CCCN1CCC(O)(c2cccc(C(F)(F)F)c2)CC1)c1ccc(F)cc1,inactive,inactive,inactive,inactive,inactive,inactive,inactive,inactive,inactive,inactive,inactive,365 nM (active),inactive,inactive,inactive,inactive,inactive,inactive,inactive,4.2 nM (active)
Cc1ccc(C)o1,inactive,inactive,inactive,inactive,inactive,inactive,inactive,inactive,inactive,inactive,inactive,inactive,inactive,inactive,inactive,inactive,inactive,inactive,inactive,inactive
CCCCCCCCCCCC(=O)OCC(C)OC(=O)CCCCC(=O)O (stereo not drawn),inactive,inactive,inactive,inactive,inactive,inactive,inactive,inactive,inactive,inactive,inactive,inactive,inactive,inactive,inactive,inactive,inactive,inactive,inactive,inactive
COc1ccc(C(=O)c2cccc(O)c2)c(OC)c1,inactive,inactive,inactive,inactive,inactive,inactive,inactive,inactive,inactive,inactive,inactive,inactive,inactive,inactive,inactive,inactive,inactive,inactive,inactive,inactive
c1ccc2nccnc2c1,inactive,inactive,inactive,inactive,inactive,inactive,inactive,inactive,inactive,inactive,inactive,inactive,inactive,inactive,inactive,inactive,inactive,inactive,inactive,inactive
